A selection: hits, their analogues and other compounds. The true share with any hit is near 12%.
Marburg entry inh = inhibitors of Marburg virus binding or cell entry. Marburg virus pseudotyped entry inhibition, cell reporter. Potency, µM (top dose mostly 37.8 µM), for inactives: at the highest dose activity change, negative = inhibition, actives largely listed as inhibitors. actives 1.8% (n = 300,000); calls by dose curve; tested in HEK293 cells; note: potency is the fitted concentration of half-maximal effect; % is set by controls: 0 for no effect and ±100 for the full control effect
Lassa entry inh = Lassa virus entry inhibition | Lassa virus pseudotype entry inhibition, cell reporter | Potency, µM (top dose mostly 37.9 µM), for the others: top-dose activity change, negative = inhibition, usual class: inhibitors | actives 1.2% (n = 300,000); calls by dose curve; tested in HEK293 cells; note: potency is the fitted concentration of half-maximal effect; % is set by controls: 0 for no effect and ±100 for the full control effect; nearly all actives have a fitted effect of over 50% in size
Cycloheximide cs = affects cycloheximide protein synthesis inhibition readout, counter-screen. cell reporter, cycloheximide protein synthesis inhibition counterscreen. max response, %. actives 12% (n = 300,000). AID 2314; in the data active = max response mostly above about 13%, no sharp cut-off; inactive = mostly below about 14%; note: read at 38.3 µM for the half of the compounds with a filed dose; 0% is about no effect
Shiga inhibitor = blocks Shiga toxin action in Vero cells | Vero cells, Shiga toxin protein synthesis inhibition reporter | actives 9.2% (n = 290,000) | inhibition, % at 38.7 µM; in the data active = inhibition mostly above about 28%, no sharp cut-off; inactive = mostly below about 43%; note: 0% is about no effect
Active calls of the source: *; ? = inconclusive; . = no result shown; [ ] = dose if it differs, or a comment.

SMILES	Marburg entry inh	Lassa entry inh	Cycloheximide cs	Shiga inhibitor
Clc1cncc(Cl)c1N/N=C/c1ccccc1	?	29%	29*	48*
O=C(O)Cn1cc(/C=N/Nc2ccc([N+](=O)[O-])cn2)c2ccccc21	6%	24%	28*	35*
O=C(CN1CCC(n2nnc3cc(C(F)(F)F)ccc32)CC1)NCc1cccs1	2.2µM*	?	-4	-3
COCCNC(=O)Cn1cc(C(=O)c2ccco2)c2ccccc21	8%	-2%	-4	36
O=C(Nc1ccncc1)c1ccccc1F	12%	17%	24	-8
CC1=NN(C(N)=S)C(=O)C1N=Nc1cccc(C)c1 (configuration not stated)	.	.	22*	24
Cc1cc(C(=O)COC(=O)c2ccccc2Br)c(C)n1CC1CCCO1 (configuration not stated)	?	?	16	2
COc1cc(/C=N/NC(=O)c2cccs2)ccc1OCc1ccccc1	2%	19%	28*	53*
Cc1ccc(/C=C/C(=O)OCn2nnc3ccccc3c2=O)o1	4%[46.1 µM]	2%	-1	-5
COc1ccc(NC(=S)N/C(=N/CS(=O)(=O)c2ccccc2)c2ccccc2)cc1	19%	2%	35*	70*
N=C1c2c(cc(=O)n3c2[nH]c2ccccc23)CN1CCN1CCOCC1	0%[46.1 µM]	25%	9	18
CC(=O)Nc1nc(-c2ccc3c(c2)CC(C)N3C(=O)C2CC2)c(C)s1 (configuration not stated)	-16%[46.1 µM]	6%	20*	65*
CCCC(=O)Nc1ccc2oc(-c3cncc(Br)c3)nc2c1	.	.	48*	58*
Cn1c(CN2CCCCC2)nc2cc(NC(=O)c3ccccc3)ccc21	11%	36%[14.3 µM]	36*	51*
CCOc1ccc(NC(=O)c2ccc(NCC(=O)N3CCCCCC3)cc2)cc1	23%	2%	27*	38
C=CCc1cc(C)ccc1OCCOCCN1CCN(C)CC1	.	.	-2	-8
CC1CCc2nc(/C(C#N)=C/c3cccnc3)sc2C1 (configuration not stated)	?	?	52*	145*
O=C(CS(=O)c1ccccc1[N+](=O)[O-])Oc1ccc(Br)cc1 (configuration not stated)	18%[46.1 µM]	1%[46.1 µM]	1	-8
COCOc1ccc(Br)cc1C(=O)[C@H]1O[C@H]1c1cccc(OC)c1	-17%[14.2 µM]	.	.	.
O=C(CNc1ccc2ccccc2c1)N/N=C/c1ccc([N+](=O)[O-])o1	-15%[46.1 µM]	-9%	3	15
CCn1c(CC(=O)Nc2ccc(OC)cc2)nnc1SCC(=O)N1CCOCC1	6%	-8%	-4	-6
COC(=O)c1ccc(-c2noc(CN(C)CC3CCCCO3)n2)cc1 (configuration not stated)	?	-10%[46.1 µM]	43*	54
O=C(CCCCl)NC(=S)Nc1ccc(CN2CCOCC2)cc1	?	-12%	13*	48
Cc1cc(/C=N/NC(N)=S)c(C)n1-c1ccc(Br)cc1	?	?	8	-8
Cc1ccc(S(=O)(=O)N(Cc2ccc(C(F)(F)F)cc2)C(=O)N2CCN(C)CC2)cc1	30%	15%	.	.
SMILES	Marburg entry inh	Lassa entry inh	Cycloheximide cs	Shiga inhibitor
CC(C)(C)c1cc(CCC(=O)N2CCNCC2)c(C(C)(C)C)cc1O	15µM*	-24%	-1	10
CC1=NN(C(N)=S)C(=O)C1N=Nc1ccc(C)c(Br)c1 (configuration not stated)	.	.	36*	59*
CC1(C)CC1C(=O)N/C(=C/CCCCSCC(N)C(=O)O)C(=O)O (configuration not stated)	.	.	7	4
CC(=O)N1CCc2cc(Br)cc(S(=O)(=O)N3CCN(c4cccc(C)c4)C(C)C3)c21 (configuration not stated)	-2%[46.1 µM]	0%[46.1 µM]	.	.
Cc1c(Cl)cccc1NC(=S)NC1CCCC1	-3%	0%	-3	8
O=C(COc1ccc2c(c1)OCO2)Nc1nccs1	?	?	28	58*
Nc1ccccc1SCC(=O)Nc1ccc2c(c1)OCO2	.	.	23*	73*
O=C(c1ccco1)c1cn(Cc2ccccc2Cl)c2ccccc12	?	?	42*	71
CN(Cc1ccco1)C(=O)C1CCCN(c2ncnc3c2nc2n3CCCCC2)C1 (configuration not stated)	.	.	1	-4
CC(/C=N/NC(=O)c1n[nH]c2c1CCC2)=C\c1ccccc1	?	?	32	80
COc1ccc(/C=C/C2=Nc3ccccc3NC(C)(C)C2)cc1OC	.	.	42*	59*
Cc1ccc(CNC(=O)Cn2nc(N3CCN(c4ccccc4)CC3)ccc2=O)cc1	.	-4%[46.1 µM]	.	.
CC(C)CCNC(=O)CCc1nnc2n(CCCOC(C)C)c(=O)c3ccccc3n12	4%	-1%	-4	-5
COc1ccccc1N=Cc1c(C)c(C#N)c2[nH]c3ccccc3n2c1=O	?	18%	18*	36
COC(=O)C1=C(C)N(Cc2ccccc2)C(=NCC(C)C)NC1c1cccc(C(F)(F)F)c1 (configuration not stated)	9%[14.2 µM]	?	.	.
Cc1cc(Cl)ccc1C(=O)C1CCCN(C2CCSCC2)C1 (configuration not stated)	10µM*	?	6	15
O=S(=O)(c1ccc(Cl)cc1)c1nc(-c2cccs2)oc1N1CCCCC1	?	0%[46.1 µM]	.	.
CCCCNC(=O)c1ccc(NC(=O)C2CCCO2)cc1 (configuration not stated)	14%	3%	11*	10
Nc1ccc(NC(=O)Nc2ccc(N)cc2)cc1	.	.	17*	29*
NC(=O)CSc1nc2sc(-c3ccccc3)cc2c(=O)n1N	11%	?	26*	34
CC(C)CCNC(=O)Nc1ccc2c(c1)N(C)C(=O)c1ccccc1S2	2%[46.1 µM]	?	.	.
Clc1ccc2[nH]c3c(N4CCC5(CC4)OCCO5)ncnc3c2c1	10µM*	10µM*	4	3
c1ccc(-c2nc3nc4ccccc4nc3n2CC2CCCO2)cc1 (configuration not stated)	-22%[46.1 µM]	-16%[46.1 µM]	30*	30
Cc1ccc(Oc2ccc(-c3nc(N)nc(N)n3)cc2)cc1C	-3%	?	-3	6
COc1cc(NC(=O)Cn2c(=O)n(CC(=O)NCCc3ccc(OC)c(OC)c3)c(=O)c3sccc32)cc(OC)c1	-20%[46.1 µM]	2%[46.1 µM]	.	.
SMILES	Marburg entry inh	Lassa entry inh	Cycloheximide cs	Shiga inhibitor
O=C(Nc1c(C(=O)Nc2ccc(F)cc2)oc2ccccc12)c1ccccc1F	7%[46.1 µM]	-3%[46.1 µM]	.	.
COc1cc(N(C)C)cc(CN(C)CCc2ccc([N+](=O)[O-])cc2)c1O	.	.	7	20
Cc1ccsc1CN(C)C(=O)c1ccc(Oc2ccccc2)cc1	?	?	18*	63*
CCCCCc1ccc(-c2ccc(/C=C/C(N)=O)cc2)nc1	-4%	2%	56*	67*
CCCc1cnc(N2CCN(S(C)(=O)=O)CC2)nc1	.	.	23*	41
CC(=O)CSc1nc2cc3c(cc2cc1C#N)OCCO3	1.4µM*	?	14	32
COc1cc(C)c(NC(=S)Nc2ccc(C)c(Cl)c2)cc1OC	-24%	-17%	0	-7
COC(=O)c1ccc(NC(=O)C(=O)c2c[nH]c3ccccc23)cc1	.	.	0	2
CN(C)c1cc[n+](CC(=O)c2ccc(-c3ccccc3)cc2)cc1	?	?	0	-3
